High-throughput results from PubChem BioAssay.
IL-1B inflam inh: blocks inflammasome-driven IL-1 beta release | 360,000 tested, 4.7% active | THP-1 LPS/ATP IL-1B secretion, AlphaLISA, 16 h; hits give low values | activity change, % at 57.5 µM | AID 743279; in the data active means activity change below about -50%; inconclusive means mostly about -30% to -49%
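THP-1 cells pretreated 1 hr with compounds (up to 57.5 uM final), then stimulated with LPS (250 ng/mL final) plus ATP (1.25 mM final); secreted IL-1B measured by AlphaLISA after 16 hr, decreased signal indicating inhibition.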
HT1080-NT tox: kills 2HG-producing HT-1080-NT fibrosarcoma cells | 360,000 tested, 1.6% active | HT-1080-NT fibrosarcoma viability, CellTiter-Glo ATP luminescence, 48 h | Potency, µM (series often up to 46.1 µM), usual class: cytotoxic;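 further: NT is the 2HG producing partner of a matched IDH1 knockdown line; nearly all actives have a fitted effect of over 55% in size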
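HT-1080-NT fibrosarcoma cells (2HG-overproducing), 750 cells/well in RPMI with 5% FBS, dosed after 2 h and incubated 48 h at 37C. CellTiter-Glo luminescence normalized to DMSO and no-cell wells; concentration-response curves fitted and classed.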
HT1080 IDH1KD tx: HT-1080 IDH1 knockdown cell toxicity (counter line); HT-1080 IDH1 knockdown viability, ATP luminescence, 48 h; Potency, µM (top dose mostly 46.1 µM), usual class: cytotoxic; 360,000 tested, 2% active; AID 686971
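HT-1080-IDH1KD cells (IDH1 knocked down), 750/well in RPMI with 5% FBS, treated with compound 48 h at 37 degrees C. Viability by CellTiter-Glo luminescence, normalised to DMSO and no-cell wells; concentration-response curves classed.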
TDP1 cell noCPT: qHTS for Inhibitors of human tyrosyl-DNA phosphodiesterase 1 (TDP1): qHTS in cells in absence of CPT. DT40 Tdp1-/- hTDP1 cells, no CPT, ATP luminescence, 48 h. Potency, µM (top dose mostly 46.2 µM), usual class: inhibitors. 420,000 tested, 15% active; further: nearly all actives have a fitted effect of over 55% in size
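No-CPT arm: Tdp1-/-;hTDP1 DT40 cells (400/well) plus compounds, incubated ≥48 hr at 37 °C. Readout CellTiter-Glo luminescence.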
ELG1 repair inh: ELG1-dependent DNA repair inhibition. HEK293T ELG1-luciferase reporter, luminescence, 16 h; DNA damage induced by 5-fluorouridine. Potency, µM (series often up to 46.1 µM), usual class: inhibitors. 330,000 tested, 2.3% active; further: nearly all actives have a fitted effect of over 55% in size
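In this reporter screen, reduction of luminescence relative to DMSO vehicle indicated activity. Compounds and 5-fluorouridine were added together to 2,000 cells per well, incubated for 16 hr at 37 °C, then developed with ONE-Glo.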
TDP1 cell CPT: growth inhibition of DT40 Tdp1-/-;hTDP1 cells with camptothecin (screen for TDP1 inhibitors); Potency, µM (titrated, usually from 46.2 µM), most hits filed as inhibitors; chicken DT40 Tdp1-/-;hTDP1 cells + 20 nM CPT, ATP luminescence, 48 h; 420,000 tested, 12% active; AID 686979; further: nearly all actives have a fitted effect of over 55% in size
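Chicken DT40 Tdp1-/- cells complemented with human TDP1, 400 cells/well, exposed to compounds plus 20 nM camptothecin for at least 48 h at 37 C; viability read as ATP content by CellTiter-Glo luminescence.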
Large screens that a line does not name were inactive. Only some compounds are listed: those with a hit (about 19% of all), similar ones and a draw of the others. Unless noted, the call rests on the fitted dose curve; in most records, active means well fitted curve in the direction sought with a large enough effect; inconclusive means small, poorly fitted or top-dose-only effect, or another doubt; inactive means no such curve, though single readings can be large; an effect the other way counts as inactive or inconclusive.

CCN(CC(=O)Nc1c(F)cccc1F)C(=O)c1ccc2c(c1)OCO2	none
CCCCn1c(C(C)NC(=O)CCC)nc2ccccc21 (configuration not stated)	TDP1 cell noCPT 18µM, TDP1 cell CPT inconclusive
O=C(/C=C/c1ccccc1Cl)Nc1ccc(-c2nnc3n2CCCCC3)cc1	HT1080 IDH1KD tx inconclusive, ELG1 repair inh 18µM
COc1ccc(NC(=O)c2cc3ccccc3oc2=O)c(OC)c1	ELG1 repair inh inconclusive
CCN1CCCC1CNS(=O)(=O)c1ccc(Cl)c(C(F)(F)F)c1 (configuration not stated)	none
Cc1ccc(SC2=NS(=O)(=O)c3ccccc32)c(C)c1	TDP1 cell noCPT 1.26µM, TDP1 cell CPT 1.41µM (no result: IL-1B inflam inh, HT1080-NT tox, HT1080 IDH1KD tx, ELG1 repair inh)
Cn1c(=O)c2c(nc(SCC(=O)c3cccs3)n2Cc2ccc(F)cc2)n(C)c1=O	TDP1 cell noCPT 11.6µM, ELG1 repair inh inconclusive, TDP1 cell CPT 20.6µM
O=C(O)c1cnn(-c2ccccc2)c1-n1cccc1	none
Cc1ccc(OCC(=O)Nc2nnc(SCc3cc(=O)n4cc(C)ccc4n3)s2)cc1	none (no result: IL-1B inflam inh, HT1080-NT tox, HT1080 IDH1KD tx, ELG1 repair inh)
O=C(NNS(=O)(=O)c1ccccc1)c1cnn(-c2ccccc2)c1-n1cccc1	HT1080-NT tox inconclusive, TDP1 cell noCPT 12µM, TDP1 cell CPT 8.2µM
CCCCCCCCCC[n+]1ccc(/C=C/c2c[nH]c3ccccc23)c2ccccc21	TDP1 cell noCPT 2µM, TDP1 cell CPT 1.58µM (no result: IL-1B inflam inh, HT1080-NT tox, HT1080 IDH1KD tx, ELG1 repair inh)
COc1ccc(NC(=S)NC2CC3CCC2C3)c(OC)c1 (configuration not stated)	none
COc1ccc(-n2c(=O)c(CCc3ccccc3)nc3cnc(N(C)C)nc32)cc1	none (no result: IL-1B inflam inh, HT1080-NT tox, HT1080 IDH1KD tx, ELG1 repair inh)
COCCCNC(=O)C1CCC(CNS(=O)(=O)c2ccc3c(c2)N(C(C)=O)CCO3)CC1 (configuration not stated)	none
COCCCN1C(=O)C(CC(=O)NCc2cccs2)CC(C(=O)N2CCCCCC2)=C1C (configuration not stated)	none (no result: IL-1B inflam inh, ELG1 repair inh)
CCOC(=O)c1ccc(S(=O)(=O)N2CCC(C(=O)N3CCN(c4ccccc4OC)CC3)CC2)cc1	IL-1B inflam inh -85, HT1080-NT tox inconclusive, HT1080 IDH1KD tx inconclusive, TDP1 cell CPT inconclusive (no result: ELG1 repair inh)
CCCSc1nc2c(cnn2-c2ccccc2)c(=O)n1N	IL-1B inflam inh -63, TDP1 cell noCPT inconclusive, ELG1 repair inh inconclusive
CCCNc1nc(NCc2ccccc2OC)c2cnn(C)c2n1	TDP1 cell noCPT 13µM, TDP1 cell CPT 14.6µM (no result: IL-1B inflam inh, HT1080-NT tox, HT1080 IDH1KD tx, ELG1 repair inh)
CN(CC(=O)Nc1ccc(Cl)c(C(F)(F)F)c1)C(=O)c1cccc2cccnc12	TDP1 cell noCPT 23µM, TDP1 cell CPT inconclusive
COc1ccc(NC(=O)c2c(-c3c(Cl)cccc3Cl)noc2C)cn1	HT1080-NT tox inconclusive, TDP1 cell CPT inconclusive
CCOc1ccc(/C=C/C2=Cc3c(sc(NC(=O)CSc4n[nH]c(N)n4)c3C#N)C(C)(C)C2)cc1	IL-1B inflam inh -93, HT1080-NT tox inconclusive, HT1080 IDH1KD tx inconclusive, TDP1 cell noCPT 15µM, ELG1 repair inh inconclusive, TDP1 cell CPT 13µM
O=C1/C(=C\c2cc(Cl)c(O)c(Cl)c2)SC(=S)N1Cc1ccccc1	HT1080-NT tox inconclusive, HT1080 IDH1KD tx inconclusive, TDP1 cell noCPT 2.3µM, ELG1 repair inh inconclusive, TDP1 cell CPT 6.5µM
CCc1nc2c(OCc3ccc(C(F)(F)F)cc3)cccn2c1N(C)C(=O)c1ccc(C)cc1	IL-1B inflam inh -76, HT1080-NT tox inconclusive, HT1080 IDH1KD tx inconclusive, TDP1 cell noCPT 23µM, TDP1 cell CPT 23µM (no result: ELG1 repair inh)
O=C(N/N=C/c1ccccn1)c1cc(-c2ccc(Cl)cc2)nc2ccccc12	IL-1B inflam inh -102.5, TDP1 cell noCPT 8.2µM, ELG1 repair inh inconclusive, TDP1 cell CPT 3.26µM
CCCCC/C=C\C=C\[C@H](O)CCCCCCCC(=O)O	none (no result: IL-1B inflam inh, HT1080-NT tox, HT1080 IDH1KD tx, ELG1 repair inh)
COc1ccc([N+](=O)[O-])cc1NC(=S)NC(C)=O	TDP1 cell noCPT inconclusive, TDP1 cell CPT inconclusive
